Screens deposited in PubChem by National Center for Advancing Translational Sciences (NCATS).
USP2a inh = blocks human ubiquitin-specific protease USP2a; O75604; USP2 core, Ub-CHOP2 coupled fluorogenic reporter, 485/531; Potency, µM (top dose mostly 38.3 µM), for inactives: at the highest dose activity change, negative = inhibition, most hits filed as inhibitors; 0.01% of 330,000 active;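 note: potency is the fitted concentration of half-maximal effect; plate controls were DMSO wells for no effect and full inhibition by NEM control for full effect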
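USP2 core (10nM final) preincubated 30min RT with compound in 20mM Tris-HCl pH 8.0, 2mM CaCl2, 2mM beta-mercaptoethanol, 0.05% CHAPS; 25nM Ub-CHOP2 plus 25nM reporter substrate added, fluorescence (Ex485/Em531) read after 60min.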
USP1-UAF1 inh = inhibitors of human USP1/UAF1 deubiquitinase; O94782; recombinant USP1/UAF1, Ub-Rhodamine cleavage fluorescence; Potency, µM (highest dose often 57.1 µM), for the others: top-dose activity change, negative = inhibition, hits mostly inhibitors; 0.23% of 390,000 active; AID 743255; note: potency is the fitted concentration of half-maximal effect; nearly all actives have a fitted effect of over 60% in size
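1 nM enzyme complex + cpd, 15 min RT; start with Ub-Rho 150nM final; kinetic fluorescence ex 480/em 540, 6 reads q60 s. Buffer 50mM HEPES pH 7.8, 0.5mM EDTA, 0.1 mg/ml BSA, 1mM TCEP, 0.01% Tween-20.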
PI5P4K alpha inh = blocks human PI5P4K alpha kinase activity | P48426 | PI5P4Kalpha enzyme, ADP-Glo luminescence, 60 min; hits give low values | max response, % | 1.2% of 330,000 active | AID 652105; active = max response of -50% or lower; inconclusive = between -30% and -50%; inactive = -30% or higher; note: value at the top dose of about 77 µM
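Quantitative HTS of the MLSMR library against PI5P4Kalpha with substrate. ATP added last at 5 microM final; room temperature, 60 minutes. Remaining ATP depleted, ADP converted and read as luminescence.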
PLK1 PBD block = inhibitors of human PLK1 polo-box domain binding; 2.8% of 360,000 active; Plk1 PBD binding of FITC phosphopeptide, fluorescence polarization; Potency, µM, inactives show max response, negative = inhibition, hits mostly inhibitors; note: potency is the fitted concentration of half-maximal effect; series mostly up to about 57 µM; nearly all actives have a fitted effect of over 65% in size
WRN helicase inh = inhibitors of human WRN helicase; Potency, µM (highest dose often 114 µM), inactives show at the highest dose activity change, negative = inhibition, actives largely listed as inhibitors; WRN helicase unwinding, fluorescent forked duplex, kinetic; 0.46% of 360,000 active; note: potency is the fitted concentration of half-maximal effect; nearly all actives have a fitted effect of over 55% in size
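Screening of the MLSMR collection measured strand separation of a quenched forked DNA duplex (100 nM) by 20 nM WRN with 2 mM ATP, all final. Compounds were preincubated with enzyme 15 min at room temperature.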
TbPYK inh = Trypanosoma brucei pyruvate kinase inhibition, cherry-pick confirmation | recombinant TbPYK, Kinase-Glo ATP luminescence | shares compounds with PLK1 PBD block | Potency, µM (top dose mostly 76.9 µM), inactives show top-dose activity change, negative = inhibition, usual class: inhibitors | 67% of 890 active; note: potency is the fitted concentration of half-maximal effect; nearly all actives have a fitted effect of over 70% in size
TbPYK orthogonal = inhibits T. brucei pyruvate kinase in orthogonal ADP-Glo assay; shares compounds with PLK1 PBD block; recombinant TbPYK, ADP-Glo luminescence, 60 min; Potency, µM (top dose mostly 76.9 µM), inactives show at the highest dose activity change, negative = inhibition, usual class: inhibitors; 62% of 890 active; note: potency is the fitted concentration of half-maximal effect; nearly all actives have a fitted effect of over 75% in size
* = called active by the depositor; u = inconclusive; x = no result given; ! = not active in a repeat; [ ] = dose if it differs, or a comment. Compounds with a hit are over-represented: about 3.3% of the library has one in this group of screens. Unless noted, calls come from the whole dose curve; as a rule, active = well fitted curve in the direction sought with a large enough effect; inconclusive = small, poorly fitted or top-dose-only effect, or another doubt; inactive = no such curve, though single readings can be large; an effect the other way counts as inactive or inconclusive. Unless noted, % is set by controls: 0 for no effect and ±100 for the full control effect.

SMILES | USP2a inh | USP1-UAF1 inh | PI5P4K alpha inh | PLK1 PBD block | WRN helicase inh | TbPYK inh | TbPYK orthogonal
CC(=O)Nc1ccc(NC(=S)NC(=O)/C=C/c2ccc(Cl)cc2)cc1 | 3% | -6% | -1 | u | 9% | x | x
C=C(C)CSC1=C(C#N)C(c2ccccc2Cl)CC(=O)N1 (stereo unspecified) | 4% | -17% | -26 | 13µM* | -11% | 5µM* | 8.9µM*
CC(C)(C)NC(=O)/C(=C/c1ccco1)c1ccccc1 | 5% | 0% | -14 | -2% | -5% | x | x
Oc1ccc(N2CCN(Cc3nc4ccccc4[nH]3)CC2)cc1 | 1% | -1% | -20 | -7% | -9% | 18µM* | 28µM*
Cc1ccc(NC(=O)CSCc2cc(=O)n3cc(C)sc3n2)cc1 | 1% | -21% | 6 | -7% | 3% | x | x
COc1ccc(C(=O)N/N=C/c2ccc(N3CCOCC3)o2)cc1OC | 4% | -14% | -3 | -14% | -10% | -7% | u
CCOCCCNC(=O)c1cc2c(s1)-c1ccccc1SC2 | 2% | -19% | -15 | 27µM* | -6%[57.1 µM] | 10µM* | 13µM*
CC(=O)Nc1ccc2c(c1)Cc1cc(N3C(=O)C=CC3=O)ccc1-2 | x | -22% | u | 3µM* | 35µM* | 8.9µM* | 6.3µM*
Cc1[nH][nH]c(=O)c1N=Nc1ccc(S(N)(=O)=O)cc1 | x | -3% | -17 | -20% | 1% | x | x
CN(Cc1ccccc1)C(=O)C1CCN(S(=O)(=O)c2cc([N+](=O)[O-])ccc2Cl)CC1 | 3% | -2% | -1 | -14% | -10% | x | x
COc1cc(C2Nn3c(nnc3-c3ccccc3OC)S2)ccc1O (stereo unspecified) | 1% | -7% | -14 | 21µM* | 2% | 0.22µM* | 4µM*
Fc1cccc(C[n+]2csc3ccccc32)c1 | 0% | -16% | -22 | 24µM* | u | u | 13µM*
c1ccc(C[n+]2csc3ccccc32)cc1 | 2% | 1% | x | 3.8µM* | -32% | u | 14µM*
N#Cc1nc(COc2cccc(Cl)c2)oc1NCCc1ccccc1 | x | -12% | x | x | x | x | x
Cc1ccc(CSc2nc3cccnc3n2Cc2nc(-c3ccccc3F)oc2C)cc1 | x | -19% | x | x | x | x | x
CCc1ccc(C2c3c(oc4ccc(F)cc4c3=O)C(=O)N2CCc2ccc(OC)cc2)cc1 (stereo unspecified) | x | -27% | x | x | x | x | x
Clc1ccc(N=c2ssnc2Cl)cc1 | 1% | -23% | x | 1.9µM* | 79µM* | 7.9µM* | 10µM*
COC(=O)c1ccc(C2Nc3ccc(/C(C)=N/NC(=O)C(OC)c4ccccc4)cc3C3C=CCC32)cc1 (stereo unspecified) | 5% | -10% | -66* | -16% | -14% | u | u
Cc1ccc2c(=O)cc(C(=O)Nc3c(C(=O)Nc4cccc(Cl)c4)oc4ccccc34)oc2c1 | x | -12% | x | x | x | x | x
COc1ccc(-c2cn3c(n2)sc2cc(C(=O)Nc4cccc(SC)c4)ccc23)cc1 | x | 2% | x | x | x | x | x
O=C(NCCCO)c1ccc2nc(-c3ccco3)c(-c3ccco3)nc2c1 | -2% | u | -25 | 30µM* | u | 22µM* | 35µM*
COc1ccc(C2CC(=O)C(CS(=O)(=O)c3ccccc3)C(=O)C2)cc1 (stereo unspecified) | 0% | -10% | u | u | -2%[57.1 µM] | x | x
CCOc1ccccc1CNC(=O)c1ccc2nc(N3CCC(C)CC3)sc2c1 | x | -23% | x | x | x | x | x
Cc1ccc(/C=C/C(=O)NCc2ccc3c(c2)OCO3)o1 | 1% | -20% | -2 | u | -5% | 11µM* | 14µM*
N#Cc1ccc(N=c2ssnc2Cl)cc1 | 1% | -44% | -91* | 1.3µM* | 40µM*! | 7.1µM* | 7.9µM*
SMILES | USP2a inh | USP1-UAF1 inh | PI5P4K alpha inh | PLK1 PBD block | WRN helicase inh | TbPYK inh | TbPYK orthogonal
COC(=O)c1ccc2nc(-c3ccco3)c(Cc3ccccc3)n2c1 | x | x | -26 | u | -10% | 13µM* | 14µM*
O=C1N(Cc2ccccc2)CC2(Br)COCOC12O (stereo unspecified) | x | -10% | -62* | 2.7µM* | 18µM* | 1.1µM* | 3.5µM*
Cc1nn(-c2ccccc2)c(-n2cccc2)c1C(=O)N1CCN(c2ccccc2)CC1 | x | -26% | x | x | x | x | x
COC(=O)c1cc(-c2ccc(C)o2)nc2ccccc12 | -5% | 0% | u | 15µM* | u | u | u
CC(=O)/C(=N\Nc1ccc(C)cc1)Sc1nncn1C | 4% | -21% | -2 | -4% | 1% | 4.5µM* | 13µM*
c1cnc2ccc3c(c2c1)COCO3 | x | -9% | 13 | -4% | 0% | x | x
CCC(=O)Nc1ccc2nc(SCCOc3ccc(C)cc3OC)sc2c1 | x | -20% | x | x | x | x | x
O=C(NCCCNC(=O)c1cccs1)c1cccs1 | 0% | -13% | u | 2.7µM* | u | -5% | -9%
CC(=O)NS(=O)(=O)c1ccc(NC(=O)/C=C/c2ccc(C)o2)cc1 | 1% | 8% | u | 21µM* | -18%[11.6 µM] | 5µM* | 7.9µM*
COc1ccc(CCCc2nnc(SCC(=O)Nc3ccc(Cl)cc3)o2)cc1 | x | -9% | x | x | x | x | x
C1=CC2c3ccccc3NC(c3ccncc3)C2C1 (stereo unspecified) | -8% | u | -57* | u | -28% | 18µM* | 16µM*
O=[N+]([O-])/C=C/c1c(OCc2ccccc2)ccc2ccccc12 | 0% | x | x | x | x | x | x
Cn1nccc1C(=O)Nc1sc2c(c1C#N)CCCC2 | 2% | -4% | -17 | u | -4% | x | x
CN(C)c1ccc(N=Nc2ccc(S(N)(=O)=O)cc2)cc1 | -3% | -1% | -16 | -3% | -19% | x | x
CC1=C/C(=C(/c2cc(C)c(O)c(Br)c2)c2ccccc2S(=O)(=O)O)C=C(Br)C1=O | 3% | -22% | -65* | u | u | 22µM* | 10%
Cc1cc(C)c(NC(=O)Cn2c(=O)n(CCCCC(=O)NCc3ccccc3Cl)c(=O)c3ccccc32)c(C)c1 | x | -6% | x | x | x | x | x
CC1=NN(c2nc(-c3ccc(C)cc3)cs2)C(=O)C1N=Nc1ccccc1O (stereo unspecified) | 0% | -10% | -30 | -23% | -23% | x | x
O=c1c(-c2cc3ccccc3o2)[n+]([O-])c2ccccc2n1OCc1ccccn1 | 0% | -10% | 3 | u | 13% | x | x
CCOC(=O)N1CCN(C(=O)/C=C/c2ccc([N+](=O)[O-])cc2)CC1 | 1% | 4% | 0 | -14% | 3% | x | x
Cc1ccc(CN(C)C(=O)c2cc(COc3cccc(C(F)(F)F)c3)on2)o1 | -2% | -18% | -12 | u | -9% | 13µM* | 11µM*
